Cycloheximide cs – affects cycloheximide protein synthesis inhibition readout, counter-screen; cell reporter, cycloheximide protein synthesis inhibition counterscreen; 12% of 300,000 active; AID 2314; max response, %; in the data active = max response mostly above about 13%, no sharp cut-off; inactive = mostly below about 14%; also: read at 38.3 µM for the half of the compounds with a filed dose; 0% is about no effect
Shiga inhibitor – Shiga toxin inhibition | Vero cells, Shiga toxin protein synthesis inhibition reporter | inhibition, % at 38.7 µM | 9.2% of 290,000 active; in the data active = inhibition mostly above about 28%, no sharp cut-off; inactive = mostly below about 43%; also: 0% is about no effect
Marburg entry inh – Marburg virus entry inhibition | Marburg virus pseudotyped entry inhibition, cell reporter | Potency, µM (titrated, usually from 37.8 µM), for inactives: at the highest dose activity change, negative = inhibition, usual class: inhibitors | 1.8% of 300,000 active | AID 540276; calls by dose curve; tested in HEK293 cells; also: potency is read from the fitted curve at half-maximal effect; % is scaled to controls: 0 for no effect and ±100 for the full control effect
AMA1-RON2 inh – inhibitors of Plasmodium falciparum AMA1-RON2 interaction. AlphaScreen AMA1-biotinylated RON2 peptide binding. Potency, µM (doses to about 58.2 µM), inactives show at the top dose activity change, negative = inhibition, hits mostly inhibitors. 0.2% of 360,000 active; active = well fitted inhibition curve with a large enough effect; inconclusive = small, poorly fitted or top-dose-only effect; inactive = no such curve, though single readings can be large or run the other way;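 also: potency is read from the fitted curve at half-maximal effect; 0% = vehicle wells and -100% = peptide control; nearly all actives have a fitted effect of over 45% in size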
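AMA1 (3D7) with his tag at 25 nM final met compounds first, then biotinylated RON2 peptide at 25 nM; detection used donor plus acceptor beads, 10 µg/mL apiece, read by AlphaScreen after 30 min at room temperature.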
Lassa entry inh – inhibitors of Lassa virus binding or cell entry; Lassa virus pseudotype entry inhibition, cell reporter; Potency, µM (doses to about 37.9 µM), without a hit: top-dose activity change, negative = inhibition, actives largely listed as inhibitors; 1.2% of 300,000 active; calls by dose curve; tested in HEK293 cells; also: potency is read from the fitted curve at half-maximal effect; % is scaled to controls: 0 for no effect and ±100 for the full control effect; nearly all actives have a fitted effect of over 50% in size
Active calls of the source: *; ? = inconclusive; . = not tested or not shown; [ ] = dose if it differs, or a comment. This excerpt belongs to a sample that is enriched for hits.

SMILES	Cycloheximide cs	Shiga inhibitor	Marburg entry inh	AMA1-RON2 inh	Lassa entry inh
CCN1C(=O)c2ccc(C(=O)NCc3ccc4c(c3)OCO4)cc2C1=O	-1	13	?	5%	11%
Cc1ccsc1C=Nc1ccc(O)cc1	15*	34	?	23%	?
Cc1cccc(-n2nc(C)cc2N)c1	13	-8	4%	3%	-1%
O=C(Nc1ccc(N2CCN(C(=O)c3ccco3)CC2)cc1)c1ccco1	12*	43	?	9%	15%
COc1cccc(-c2nc(NC(C)(C)C)c3ccccc3n2)c1O	-2	9	-27%	-20%	?
Cc1c(C(=O)Nc2cccnc2Cl)oc2ccccc12	26*	81*	16%[46.1 µM]	8%	?
O=C(Cc1cccs1)NCc1cccc(CNC(=O)Cc2cccs2)c1	-3	-11	.	-8%	.
COc1cccc(NC(=O)c2cccc(NC(=O)c3ccco3)c2)c1	.	.	.	4%	.
COc1ccc(S(=O)(=O)N2c3cc(Cl)ccc3Oc3nc4ccccc4nc32)cc1	17	50*	-10%	-6%	-8%
CCCOc1ccc(NC(=O)CC2C(=O)N(Cc3ccccc3)C(=S)N2Cc2cccs2)cc1 (stereo not given)	22*	57	?	5%	?
O=C(Nc1nc(-c2ccccc2)cs1)c1cccnc1	18	27	-20%	14%	-20%
Cc1ccccc1Nc1c(-c2ccc(N3CCOCC3)cc2)nc2cnccn12	25*	73	?	2%	-4%[46.1 µM]
CN(C)c1cccc2c1c(NC(=O)c1ccc(Cl)cc1)nn2C	1	12	-23%[46.1 µM]	0%	-30%[46.1 µM]
CSc1ccc(/C=N/n2c(C)cc(C)cc2=O)cc1	27*	112*	21%	14%	16%
CN(C)C(=O)c1c(NC(=O)c2ccccc2)sc2c1CCC2	2	2	-11%	0%	2%
CCN1CCN(c2ccc(NC(=O)c3ccco3)cc2)CC1	42*	34*	.	-10%	.
CCCCn1c(O)c(C(CC)=Nc2ccc(OCC)cc2)c(=O)[nH]c1=O	-2	-5	-3%	-6%	0.33µM*
O=C(Cc1cccs1)N/N=C/C(Cl)=C/c1ccccc1	31*	118*	?	-10%	0%
CCOC(=O)c1c(NC(=O)/C=C/c2ccc(C)o2)sc(C)c1C	-4	-9	16%	-10%	1%
O=C(O)c1ccc(NC(=O)c2cn(-c3ccccc3)nc2-c2ccccc2)cc1	21*	56*	-7%[46.1 µM]	0%	16%[46.1 µM]
Nc1ccc(O)c(-c2nc3ccccc3s2)c1	47*	45*	23%	21%	?
CCN(C(=O)CN1CCC(C(=O)OC)CC1)c1c(N)n(Cc2ccccc2)c(=O)[nH]c1=O	.	.	.	-2%	.
CCOc1ccc(CNC(=O)Cn2ccc3cc(S(=O)(=O)N4CCCC4)ccc32)cc1	-2	15	.	-6%	.
CC[C@H](C)[C@H](NC(=O)[C@H](CC(C)C)NC(=O)[C@H](CO)NC(=O)[C@H](CCC(=O)O)NC(=O)[C@H](CC(C)C)NC(=O)[C@H](Cc1ccc(O)cc1)NC(=O)[C@H](CCCCN)NC(=O)[C@H](CCCCN)NC(=O)[C@H](C)NC(=O)[C@H](CO)NC(=O)[C@H](CC(C)C)NC(=O)[C@H](CCC(N)=O)NC(=O)CNC(=O)[C@H](CC(C)C)NC(=O)[C@H](CC(C)C)NC(=O)[C@H](CCCNC(=N)N)NC(=O)[C@H](CO)NC(=O)[C@H](Cc1ccccc1)NC(=O)[C@H](CC(=O)O)NC(=O)[C@H](CO)NC(=O)[C@@H](NC(=O)[C@H](Cc1ccccc1)NC(=O)[C@@H](NC(=O)CNC(=O)[C@H](CC(=O)O)NC(=O)[C@H](C)NC(=O)[C@@H](N)Cc1cnc[nH]1)C(C)C)[C@@H](C)O)C(N)=O	-9	-7	.	.	.
CN1CCSc2ccc(C(=O)Nc3cc(F)ccc3F)cc21	54*	81*	.	8%	.
SMILES	Cycloheximide cs	Shiga inhibitor	Marburg entry inh	AMA1-RON2 inh	Lassa entry inh
O=C(NCc1ccc(Cl)cc1)C(=O)Nc1cccc(Br)c1	.	.	.	.	8%[46.1 µM]
Cc1ccc(CNC(=O)[C@@H](NC(=O)C2CCN(C(=O)[C@@H](N)CC(C)C)CC2)C(C)C)cc1	-4	-12	.	-3%	.
COC(CNC(=O)c1ccc2c3c(onc13)-c1ccccc1C2=O)OC	35*	75*	?	-17%	?
COC(=O)C[C@H]1c2ccccc2C2=C(C[C@@H](C)[C@H]3C(=O)NC(=O)[C@@H]23)N1C(=O)OC	.	.	3%[14.2 µM]	.	.
N#Cc1c(-c2cccs2)cc(C2CC2)nc1SCC(N)=O	-4	-25	4%[46.1 µM]	6%	-12%
CO[C@H](C1CCCCC1)[C@H](C)C=CCC(=O)OCCCc1ccccc1	.	.	5%[14.2 µM]	.	?
CCN1CCN(C(CNC(=O)c2ccc3c(c2)OCO3)c2cccnc2)CC1 (stereo not given)	20*	33	4%	-1%	-6%
CNC(=O)CSc1nc2ccccc2c(=O)n1CCc1ccccc1	-3	-13	5%	-4%	?
COc1cccc(NC(=O)C2Cc3ccccc3CN2C(=O)c2ccco2)c1 (stereo not given)	54*	79*	?	5%	10%[46.1 µM]
CCC(C(=O)OC)n1cnc2c(nnn2-c2ccc(C)cc2)c1=O (stereo not given)	12*	22*	.	8%	.
Cc1ccc2c(C)c(C(=O)N3CCN(Cc4ccccn4)CC3)oc2c1C	17*	18	.	51%	.
Cc1cc(NS(=O)(=O)c2ccc(NC(=O)COc3ccc(Cl)cc3)cc2)nc(C)n1	.	.	-2%[46.1 µM]	.	-5%[46.1 µM]
CCn1c2ccccc2c2cc(NC(=O)CN3CCCC3)ccc21	-2	-6	?	-5%	-30%[46.1 µM]
Cc1c(C(=O)OC(C)C)sc(N)c1C(=O)OC(C)C	32*	107*	1%	-20%	?
CSc1nsc(SC)c1C(=O)NC(=O)Nc1cccnc1	1	-2	.	-6%	.
CCS(=O)(=O)c1ccc2oc(Nc3ccccc3C)nc2c1	54*	69*	-2%	26%	?
CCN(CC)CCNC(=O)c1cc2c(-c3ccc(Cl)cc3)nn(C)c2s1	12	12	.	-4%	.
Nc1ccc(C23CC4CC(CC(CO)(C4)C2)C3)cc1	19*	12	13%	-3%	6%
CCCCc1ccc(NC(=O)CSC2=C(C#N)C(c3ccco3)C3=C(CCCC3=O)N2)cc1 (stereo not given)	19*	-3	?	3%	?
CC(C)NS(=O)(=O)c1ccc(NC(=O)NC2CCCCC2)cc1	14*	20	?	-7%	?
CC(C)CC(=O)Nc1ccc2c(c1)oc1ccccc12	45*	167*	?	0%	?
CC(C)N1C(=O)CCN(C=O)c2ccccc21	-1	-9	15%	15%	-4%
CCOc1ccc2nc(NC(=O)CSc3nc4cccnc4n3C)sc2c1	-4	-20	?	13%	?
Cc1ccc(-c2nn3c(C)nnc3s2)cc1NCc1c(F)cccc1Cl	-3	-9	9.2µM*	2%	?
Cc1ccc2oc3c(c(=O)c2c1)C(c1cccs1)N(CCCN(C)C)C3=O (stereo not given)	39*	48*	1%	3%	.
C[C@H]1CN([C@@H](C)CO)C(=O)c2cccc(NC(=O)c3nc4ccccc4s3)c2O[C@H]1CN(C)C(=O)Nc1ccc(F)cc1	.	.	.	-11%	.
Cc1ccc(/C(N)=N/OC(=O)CCC2CCCC2)cc1	-3	3	2%[46.1 µM]	-1%	7%
COC(=O)[C@@]12C[C@@H](CC(=O)N3CCOCC3)C(=O)N(Cc3ccccc3)C1=CCC(C)(C)C2	.	.	.	0%	.

Compound activity: PubChem, National Center for Advancing Translational Sciences (NCATS)
